Consider 20 compounds from PubChem BioAssay (Tox21).

Results filed as inconclusive are left out. A call without a number means that no potency is given here. Active and inactive are the calls of the source. The call rests on the fitted dose curve; in most records, active means well fitted cell-killing curve with a large enough effect in the repeat runs; inconclusive means weak or mixed curves, or effect the other way; inactive means no such curve, though single readings can be large or run the other way.
Potency means the concentration at half of the fitted maximal effect.

The experiment is described as follows: qHTS assay to identify small molecule agonists of the RXR signaling pathway - cell viability counter screen (AID 1159529). Further: nearly all actives have a fitted effect of over 50% in size. Particulars: RXR-alpha-bla HEK293T viability, CellTiter-Glo, 16 h; series mostly up to 76.8 µM. The gist of the method: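 Steps: seed RXR-alpha-UAS-bla HEK 293T cells in assay medium containing 2% charcoal-stripped FBS; incubate 5 hr; add compounds in DMSO; incubate 16 hr at 37 C; after the bla read, add CellTiter-Glo and read luminescence at 30 min.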
In general terms: In qHTS, concentration-response curves come from the screen itself.
Take `O=[N+]([O-])c1cccc2cccc([N+](=O)[O-])c12`: the Potency entry was “inactive”.

Consider `CCN1CCC2(CC1)COc1cc3c(cc12)N(C(=O)c1ccc(-c2ccc(-c4nnc(C)o4)cc2C)cc1)CC3`, for which the Potency is 3.59 µM (active).

With `O=NN(CCO)CCO`, the Potency result is “inactive”.

In the case of `CC(=O)O.CC(=O)O.CC(=O)O.CC(=O)O.CC(=O)O.CC(=O)O.CC(=O)O.O.O.[Cr].[Cr].[Cr]`, the Potency result was “inactive”.

For the compound `CCN(CC)Cc1nccn1-c1ccc([N+](=O)[O-])cc1C(=O)c1ccccc1Cl`, the Potency entry was “inactive”.

As for `Nc1ccc(Cl)cc1C(=O)c1ccccc1F`, the Potency entry is “inactive”.

Consider `COC(=O)c1cc(Oc2ccc(Cl)cc2Cl)ccc1[N+](=O)[O-]`, for which the Potency result is “inactive”.

In the case of `C#CCO`, the Potency result was “inactive”.

Regarding `CCc1cccc(C)c1N(C(=O)CCl)[C@@H](C)COC`, the Potency entry is “inactive”.

In the case of `CC(C)N(C(=O)CCl)c1ccccc1`, the Potency is 24.5 µM (active).

Turning to `Oc1cc(Cl)c(Cl)c(Cl)c1Cl`, the Potency result is “inactive”.

With `Fc1ccc(C(OCCN2CCN(CCCc3ccccc3)CC2)c2ccc(F)cc2)cc1`, the Potency is 16.9 µM (active).

For the compound `COC(=O)N(OC)c1ccccc1COc1ccn(-c2ccc(Cl)cc2)n1`, the Potency entry is “inactive”.

`CCCCn1cc[n+](C)c1.[Cl][Fe-]([Cl])([Cl])[Cl]`: the Potency result is “inactive”.

`COc1nc(C)nc(NC(=O)NS(=O)(=O)c2ccccc2Cl)n1`: the Potency result was “inactive”.

`Clc1cc(Cl)c(-c2cc(Cl)c(Cl)cc2Cl)cc1Cl`: the Potency entry was “inactive”.

Turning to `CNC(=O)Oc1cc(C)cc(C(C)C)c1`, the Potency result is “inactive”.

On to `ClCBr`, for which the Potency entry was “inactive”.

With `c1ccc(N=NNc2ccccc2)cc1`, the Potency entry was “inactive”.

Regarding `CCC[CH2][Sn]([CH2]CCC)([CH2]CCC)[O][Sn]([CH2]CCC)([CH2]CCC)[CH2]CCC`, the Potency was 0.479 µM (active).
